This is an account of results in ChEMBL document CHEMBL4513135, “CO-ADD screening of IQOG CSIS (Spain) compounds”.

Potency and affinity values are given separately.

For one assay, the system named is Staphylococcus aureus. To be noted: Concentration 32 ug.mL-1; ASSAY_TEST Inhibition of Bacterial Growth; detection method Absorption (OD600); MEDIA CAMHB; plate type 384well; NBS; CORNING #3640; time 18 hr.
Another assay relates to Escherichia coli. The settings on record: Concentration 32 ug.mL-1; ASSAY_TEST Inhibition of Bacterial Growth; detection method Absorption (OD600); MEDIA CAMHB; plate type 384well; NBS; CORNING #3640; time 18 hr.

In the case of `C#CCNc1[nH]c2ccc(O)cc2c1C#N`, the Inhibition was 30.3% in the assay on Staphylococcus aureus and -3.92% in the assay on Escherichia coli.

As to `CC(=O)NCCc1ccccc1`, the Inhibition in the assay with Staphylococcus aureus is recorded as 12.71%; with Escherichia coli, 11.94%.

For `NNC(=O)c1c[nH]c2ccc(OCc3ccccc3)cc12`, the Inhibition in the assay on Staphylococcus aureus worked out at 2.88%; in the assay on Escherichia coli, 0.02%.

Turning to `CC1Cc2c(nc3c(c2N)CCCC3)NC1=O` (stereo not drawn), the Inhibition is given as 29.78% in the assay on Staphylococcus aureus and -3.82% in the assay on Escherichia coli.

On to `OCc1c(-c2ccc(Br)cc2)nc2ccccn12`, for which the figures for the Inhibition in the assay with Staphylococcus aureus and in the assay with Escherichia coli were 6.46% and 0.77%, respectively.

For `Cc1nn(-c2ccccc2)c2ncnc(NCc3ccccc3)c12`, the Inhibition is listed as 16.34% with Staphylococcus aureus and 7.89% with Escherichia coli.

For the compound `COC1(N)Oc2ccc3ccccc3c2C(c2ccccc2)C1(Br)C#N` (stereo not drawn), the Inhibition was 16.73% in the assay on Staphylococcus aureus and 20.49% in the assay on Escherichia coli.

In the case of `N#Cc1c(N)nc(N2CCOCC2)c(C#N)c1-c1ccccc1`, the Inhibition came to 7.58% with Staphylococcus aureus and 0.53% with Escherichia coli.

Turning to `CC(C)NNC(=O)Cc1c[nH]c2ccccc12`, the Inhibition was found to be 11.42% in the assay with Staphylococcus aureus and 9.11% with Escherichia coli.

Turning to `COc1ccc2c(c1)cc(CN(C)Cc1cn(Cc3ccccc3)nn1)n2C`, the results for the Inhibition in the assay with Staphylococcus aureus and with Escherichia coli were 6.23% and -32.11%, respectively.

For the compound `Cc1ccc(-c2c(C#N)c(N)nc3c2S(=O)(=O)OC3(C)C)cc1`, the Inhibition turned out to be 9.98% with Staphylococcus aureus and 6.38% in the assay on Escherichia coli.

For the compound `N#Cc1c(N)nc2[nH]nc(N)c2c1-c1ccccc1`, the results for the Inhibition in the assay with Staphylococcus aureus and in the assay with Escherichia coli were 40.83% and -6.5%, respectively.

Turning to `CCOC(=O)c1cc2cc(O)ccc2n1C(=O)OC(C)(C)C`, the Inhibition in the assay on Staphylococcus aureus worked out at 5.1%; with Escherichia coli, 10.33%.

Take `Cl.Nc1c2c(nc3c1C(c1c(Cl)cccc1Cl)c1ccc4ccccc4c1O3)CCCC2` (stereo not drawn): the Inhibition with Staphylococcus aureus is listed as -3.18%; with Escherichia coli, -2.79%.

With `CCOc1nc(N)c(C#N)cc1C#N`, the figures for the Inhibition in the assay with Staphylococcus aureus and with Escherichia coli were 33.34% and -14.2%, respectively.

Take `N#Cc1cc2c(N)c3c(nc2nc1Cl)CCN(Cc1ccccc1)C3`: the figures for the Inhibition in the assay on Staphylococcus aureus and in the assay on Escherichia coli were 31.61% and -4.39%, respectively.

For the compound `CC(=O)Oc1ccc(C=C2N=C(C)OC2=O)cc1`, the Inhibition in the assay on Staphylococcus aureus was found to be 8.81%; with Escherichia coli, 9.02%.

As to `Cc1nc(NO)c2c(C)nn(-c3ccccc3)c2n1`, the Inhibition in the assay with Staphylococcus aureus came out at 6.32%; in the assay with Escherichia coli it was 4.93%.

On to `CN(C)c1ccc(C(=NNC(=O)c2cc3ccccc3[nH]2)c2ccc(N(C)C)cc2)cc1`, for which the Inhibition is on record as -9.28% with Staphylococcus aureus and -3.28% in the assay on Escherichia coli.

In the case of `N#Cc1c(N)nc(NCCCC2CCN(Cc3ccccc3)CC2)c(C#N)c1-c1ccccc1`, the Inhibition with Staphylococcus aureus was 56.22%; in the assay on Escherichia coli, -16.73%.

Consider `N#Cc1cc2c(N)c3c(nc2nc1Cl)CCCC3`, for which the Inhibition is recorded as 35.71% in the assay with Staphylococcus aureus and -0.19% with Escherichia coli.

For `C#CCN(C)Cc1cc2cc(O)ccc2n1C.Cl`, the Inhibition with Staphylococcus aureus is given as 21.22%; in the assay on Escherichia coli it was -11.62%.

Take `CCOC(=O)CCc1c[nH]c2ccccc12`: the figures for the Inhibition in the assay on Staphylococcus aureus and in the assay with Escherichia coli were -15.79% and -15.2%, respectively.

For the compound `COc1ccc(C2c3c(nc4c(c3N)CCCC4)Oc3ccc4ccccc4c32)cc1OC` (stereo not drawn), the Inhibition in the assay on Staphylococcus aureus is on record as 3.78%; with Escherichia coli, 13.42%.

Turning to `COc1ccccc1C1C(C#N)=C(N)Oc2[nH]nc(C)c21` (stereo not drawn), the results for the Inhibition in the assay on Staphylococcus aureus and with Escherichia coli were 9.32% and 14.43%, respectively.

With `Cc1nc(Nc2ccccc2)c2cnn(-c3ccccc3)c2n1`, the Inhibition with Staphylococcus aureus turned out to be 6.87%; in the assay with Escherichia coli, 6.44%.

`COc1ccc(C2C(C#N)=C(Cl)Oc3c2ccc2ccccc32)cc1OC` (stereo not drawn): the Inhibition is -3.84% with Staphylococcus aureus and -30% in the assay with Escherichia coli.

Regarding `CC(=O)CCc1c[nH]c2ccccc12`, the Inhibition in the assay on Staphylococcus aureus turned out to be 10.48%; with Escherichia coli, 10.88%.

Turning to `N#Cc1cc(C#N)c(N2CCCC2)nc1N`, the Inhibition with Staphylococcus aureus is recorded as 51.19%; in the assay with Escherichia coli, -9.12%.

In the case of `COc1nc2nc3c(c(N)c2cc1C#N)CCCC3.Cl`, the values for the Inhibition in the assay with Staphylococcus aureus and with Escherichia coli were 7.17% and -4.74%, respectively.

For the compound `N#Cc1c(Cl)nc(Sc2ccccc2)c(C#N)c1-c1ccccc1`, the values for the Inhibition with Staphylococcus aureus and in the assay on Escherichia coli were 3.48% and -17.27%, respectively.

For `N#CC1(Br)C(=NBr)Oc2c(ccc3ccccc23)C1c1ccc([N+](=O)[O-])cc1` (stereo not drawn), the Inhibition with Staphylococcus aureus is 36.89%; in the assay on Escherichia coli, -19.6%.

For `COc1nc(N)c(C#N)cc1C#N`, the Inhibition is reported as 18.25% in the assay with Staphylococcus aureus and -3.66% in the assay on Escherichia coli.

`C#CCN(C)c1nc(Sc2ccccc2)c(C#N)c(-c2ccccc2)c1C#N`: the Inhibition in the assay on Staphylococcus aureus stood at 6.49%; in the assay with Escherichia coli, 1.09%.

Take `Cc1[nH]c2ccc(OCc3ccccc3)cc2c1C(=O)NN`: the Inhibition in the assay with Staphylococcus aureus was 3.15%; in the assay on Escherichia coli it was -5.77%.

`N#CC1=C(N)Oc2ccc3ccccc3c2C1c1ccccc1[N+](=O)[O-]` (stereo not drawn): the Inhibition is on record as 40.78% with Staphylococcus aureus and -6.45% with Escherichia coli.

For the compound `C#CCN(C)Cc1cc2cc(OCCCCC3CCN(Cc4ccccc4)CC3)ccc2n1C`, the Inhibition is 38.42% in the assay on Staphylococcus aureus and -8.55% in the assay with Escherichia coli.

For `N#Cc1c(N)nc(O)c(C#N)c1-c1ccccc1`, the Inhibition is recorded as 4.47% with Staphylococcus aureus and -25.59% in the assay on Escherichia coli.

On to `Cl.NC1(C(=O)O)CC1c1ccccc1` (stereo not drawn), for which the Inhibition with Staphylococcus aureus is on record as 12.81%; in the assay on Escherichia coli it was 11.66%.

In the case of `C/C=C(/C#N)C(=O)OC`, the values for the Inhibition in the assay with Staphylococcus aureus and in the assay on Escherichia coli were -6.91% and -6.93%, respectively.

For `Nc1c2c(nc3c1C(c1ccc(O)cc1)c1c(ccc4ccccc14)O3)CCCC2` (stereo not drawn), the Inhibition in the assay on Staphylococcus aureus was 9.54%; in the assay with Escherichia coli, 9.35%.

Turning to `CC(C)C(=O)N/N=C/c1c[nH]c2ccccc12`, the Inhibition in the assay with Staphylococcus aureus worked out at 10.48%; with Escherichia coli it was 9.69%.

`CCOC(=O)c1c[nH]c2ccc(OC)cc12`: the Inhibition with Staphylococcus aureus amounted to 4.86%; in the assay on Escherichia coli, 9.94%.

With `CC(=O)/C=C/C1CCN(Cc2ccccc2)CC1`, the Inhibition in the assay on Staphylococcus aureus is recorded as 28.47%; with Escherichia coli, -12.86%.

By Inhibition is commonly meant the drop in the measured response relative to a control, in per cent.
